These results are taken from paper PMC5540273 (PLoS ONE, 2017).

Where two headings read alike, the source gives them in different places.

One assay deals with CSK. As to conditions: concentration: 1 μM, replicates: in singlicate; n = 1.
For the next assay, the system named is CSNK1A1L. As to conditions: concentration: 1 μM, replicates: in singlicate; n = 1.
A further assay has as its system CSNK1A1. As to conditions: concentration: 1 μM, replicates: in singlicate; n = 1.
Another assay concerns CSNK1D. As to conditions: concentration: 1 μM, replicates: in singlicate; n = 1.
Another assay relates to CSNK1E. As to conditions: concentration: 1 μM, replicates: in singlicate; n = 1.
In the next assay the test system is CSNK1G1. As to conditions: concentration: 1 μM, replicates: in singlicate; n = 1.
A further assay has as its system CSNK1G2. As to conditions: concentration: 1 μM, replicates: in singlicate; n = 1.
For the next assay, the system named is CSNK1G3. As to conditions: concentration: 1 μM, replicates: in singlicate; n = 1.
The test system of the next assay is CSNK2A1. The settings on record: n = 1.
Another assay has as its system CSNK2A2. As to conditions: n = 1.
The next assay deals with T1, CTK.
T1 construct: gene MATK
As to conditions: concentration: 1 μM, replicates: in singlicate; n = 1.

The subject of the next assay is DAPK1. As to conditions: concentration: 1 μM, replicates: in singlicate; n = 1.
For a further assay, the system named is DAPK2. As to conditions: concentration: 1 μM, replicates: in singlicate; n = 1.
The next assay has as its system DAPK3. As to conditions: concentration: 1 μM, replicates: in singlicate; n = 1.
A further assay deals with T2, DCAMKL1.
T2 construct: gene DCLK1
The settings on record: concentration: 1 μM, replicates: in singlicate; n = 1.

A further assay relates to T3, DCAMKL2.
T3 construct: gene DCLK2
As to conditions: concentration: 1 μM, replicates: in singlicate; n = 1.

The next assay concerns T4, DCAMKL3.
T4 construct: gene DCLK3
The settings on record: concentration: 1 μM, replicates: in singlicate; n = 1.

In a further assay the test system is DDR1. The settings on record: concentration: 1 μM, replicates: in singlicate; n = 1.
The test system of another assay is DDR2. The settings on record: concentration: 1 μM, replicates: in singlicate; n = 1.
Another assay relates to T5, DLK.
T5 construct: gene MAP3K12
The settings on record: concentration: 1 μM, replicates: in singlicate; n = 1.

Setting [1] is: concentration: 1 μM, replicates: in singlicate.
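Further: KINOMEscan kinase panel screen.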

`COc1ccc(Nc2nccc(NCCNC(=O)Nc3cc(C)ccc3C)n2)cc1` [GSK1379899]: the “%Inh” value with CSK is 0%; in the assay on CSNK1A1L it was 1%; with CSNK1A1, 0%; in the assay with CSNK1D, 4%; in the assay on CSNK1E, 22%; with CSNK1G1, 0%. For the same compound, the “%Inh” value in the assay with CSNK1G2 was found to be 0%; with CSNK1G3, 15%; in the assay with CSNK2A1 (setting [1]), 1%; in the assay with CSNK2A2 (setting [1]) it was 0%; with CTK, 4%; in the assay with DAPK1 it was 0%. In addition, the “%Inh” value with DAPK2 came to 0%; in the assay with DAPK3, 0%; with DCAMKL1, 0%; with DCAMKL2, 0%; in the assay on DCAMKL3, 0%; in the assay on DDR1 it was 9%. For the same compound, the results for the “%Inh” value in the assay on DDR2 and in the assay with DLK were 0% and 10%, respectively.

Regarding `CC(=O)c1c(C)c2cnc(Nc3ccc(N4CCNCC4)cn3)nc2n(C2CCCC2)c1=O`, the “%Inh” value in the assay with CSK is 0%; in the assay with CSNK1A1L, 0%; with CSNK1A1, 24%; in the assay with CSNK1D it was 8%; in the assay on CSNK1E, 99.9%; in the assay on CSNK1G1, 0%. Also, the “%Inh” value in the assay with CSNK1G2 was 0%; in the assay on CSNK1G3, 0%; in the assay on CSNK2A1 (setting [1]) it was 0%; in the assay with CSNK2A2 (setting [1]), 13%; in the assay with CTK, 0%; with DAPK1, 0%. For the same compound, the “%Inh” value in the assay on DAPK2 is 13%; in the assay with DAPK3 it was 6%; in the assay with DCAMKL1 it was 0%; with DCAMKL2, 0%; in the assay with DCAMKL3, 0%; in the assay on DDR1 it was 0%. The “%Inh” value with DDR2 and with DLK was 0% in each case.

Take `O=C1NC(=O)C(c2ccc(Cl)cc2)=C1Nc1ccc(O)cc1` [SB-340867]: the “%Inh” value was 0% in the assay with CSK; 2% with CSNK1A1L; 0% with CSNK1A1; 0% in the assay with CSNK1D; 0% with CSNK1E; 0% with CSNK1G1. Also, the “%Inh” value with CSNK1G2 is 0%; with CSNK1G3, 32%; in the assay with CSNK2A1 (setting [1]), 0%; in the assay on CSNK2A2 (setting [1]) it was 0%; in the assay with CTK, 0%; with DAPK1, 0%. Moreover, the “%Inh” value in the assay on DAPK2, in the assay on DAPK3, in the assay on DCAMKL1, with DCAMKL2, in the assay on DCAMKL3 and with DDR1 was 0% in each case. In addition, the “%Inh” value with DDR2 and in the assay on DLK was 0% throughout.

In the case of `Cl.Cl.Cl.N#Cc1ccc(CCNc2nccc(-c3cccc(CN4CCNCC4)c3)n2)cc1` [GSK2137462], the “%Inh” value was determined as 15% in the assay on CSK; 2% with CSNK1A1L; 0% in the assay on CSNK1A1; 23% with CSNK1D; 55% in the assay on CSNK1E; 13% with CSNK1G1. The “%Inh” value was 0% in the assay with CSNK1G2; 14% with CSNK1G3; 20% in the assay on CSNK2A1 (setting [1]); 30% in the assay with CSNK2A2 (setting [1]); 2% in the assay on CTK; 28% in the assay with DAPK1. Besides, the “%Inh” value came to 19% in the assay on DAPK2; 75% in the assay with DAPK3; 14% with DCAMKL1; 0% with DCAMKL2; 0% in the assay with DCAMKL3; 0% in the assay with DDR1. Moreover, the “%Inh” value in the assay with DDR2 and with DLK was 0% each time.

`COc1ccc(Nc2nccc(N3CCC(NC(=O)C(C)c4ccc(Cl)cc4)C3)n2)cc1` (centres unmarked) [GSK1379735]: the “%Inh” value in the assay on CSK was 0%; in the assay with CSNK1A1L it was 1%; with CSNK1A1 it was 10%; in the assay on CSNK1D, 0%; with CSNK1E it was 11%; with CSNK1G1, 0%. Also, the “%Inh” value came to 0% in the assay on CSNK1G2; 23% in the assay with CSNK1G3; 12% in the assay with CSNK2A1 (setting [1]); 14% in the assay with CSNK2A2 (setting [1]); 4% with CTK; 0% in the assay on DAPK1. Moreover, the “%Inh” value in the assay with DAPK2 stood at 0%; with DAPK3, 0%; in the assay with DCAMKL1, 0%; with DCAMKL2, 6%; in the assay with DCAMKL3, 29%; in the assay with DDR1, 28%. The entries for the “%Inh” value in the assay on DDR2 and in the assay on DLK were 16% and 13%, respectively.

With `CS(=O)(=O)CCNCc1nc(-c2ccc3ncnc(Nc4ccc(OCc5ccccc5)c(Cl)c4)c3c2)cs1.Cl` [GW582764], the “%Inh” value in the assay with CSK is recorded as 0%; in the assay with CSNK1A1L, 9%; in the assay on CSNK1A1 it was 0%; in the assay with CSNK1D, 10%; with CSNK1E, 15%; with CSNK1G1, 0%. The “%Inh” value in the assay on CSNK1G2 came to 0%; in the assay with CSNK1G3, 13%; with CSNK2A1 (setting [1]), 0%; in the assay with CSNK2A2 (setting [1]) it was 0%; with CTK it was 0%; in the assay with DAPK1, 0%. The “%Inh” value came to 0% in the assay with DAPK2; 0% in the assay with DAPK3; 13% in the assay on DCAMKL1; 0% in the assay with DCAMKL2; 6% in the assay on DCAMKL3; 99.8% with DDR1. The entries for the “%Inh” value with DDR2 and in the assay with DLK were 40% and 50%, respectively.

As for `COC(=O)C(Cc1ccccc1)NC(=O)NC1CCN(c2ccnc(Nc3ccc(F)cc3)n2)C1` (centres unmarked) [GSK1379714], the “%Inh” value in the assay with CSK is given as 0%; in the assay with CSNK1A1L, 2%; in the assay with CSNK1A1, 5%; in the assay with CSNK1D, 7%; with CSNK1E, 7%; with CSNK1G1, 0%. For the same compound, the “%Inh” value in the assay on CSNK1G2 came to 13%; in the assay with CSNK1G3 it was 11%; with CSNK2A1 (setting [1]), 0%; with CSNK2A2 (setting [1]), 14%; in the assay on CTK, 0%; with DAPK1 it was 25%. The “%Inh” value in the assay with DAPK2 was determined as 12%; in the assay with DAPK3, 28%; with DCAMKL1 it was 7%; in the assay on DCAMKL2, 0%; with DCAMKL3 it was 8%; with DDR1, 75%. For the same compound, the “%Inh” value was determined as 47% with DDR2 and 48% with DLK.

As for `CS(=O)(=O)Cc1ccc(Nc2nccc(-c3c(-c4cccc(NC(=O)C5CCCCC5)c4)nn4ncccc34)n2)cc1` [GSK350559], the “%Inh” value in the assay with CSK is on record as 10%; with CSNK1A1L it was 0%; in the assay with CSNK1A1, 7%; in the assay with CSNK1D, 0%; in the assay on CSNK1E, 20%; with CSNK1G1, 2%. Moreover, the “%Inh” value in the assay with CSNK1G2 amounted to 5%; with CSNK1G3, 4%; with CSNK2A1 (1 µM), 17%; with CSNK2A2 (1 µM) it was 1%; in the assay on CTK it was 38%; with DAPK1, 0%. Moreover, the “%Inh” value with DAPK2 is given as 9%; in the assay with DAPK3 it was 0%; with DCAMKL1, 0%; in the assay on DCAMKL2, 15%; in the assay on DCAMKL3, 0%; in the assay with DDR1 it was 96.6%. The “%Inh” value in the assay on DDR2 came out at 54%; in the assay with DLK it was 41%.

Consider `Cc1cccc2c(-c3ccncn3)c(-c3ccc(F)cc3)nn12` [GW515532], for which the “%Inh” value with CSK is 0%; in the assay on CSNK1A1L it was 0%; with CSNK1A1, 50%; in the assay on CSNK1D, 81%; with CSNK1E, 100%; with CSNK1G1, 14%. Also, the “%Inh” value amounted to 0% in the assay with CSNK1G2; 99.9% in the assay with CSNK1G3; 1% in the assay on CSNK2A1 (setting [1]); 0% with CSNK2A2 (setting [1]); 0% with CTK; 6% with DAPK1. Further, the “%Inh” value in the assay on DAPK2 came to 0%; in the assay on DAPK3 it was 0%; with DCAMKL1 it was 0%; in the assay with DCAMKL2 it was 0%; in the assay with DCAMKL3, 1%; in the assay with DDR1, 43%. For the same compound, the results for the “%Inh” value with DDR2 and in the assay on DLK were 16% and 25%, respectively.

As to `COc1ccc(CSc2nnc(-c3ccc4c(c3)CCO4)o2)cc1`, the “%Inh” value in the assay with CSK worked out at 0%; in the assay with CSNK1A1L, 3%; with CSNK1A1, 0%; in the assay on CSNK1D, 0%; in the assay with CSNK1E, 0%; in the assay on CSNK1G1, 0%. Besides, the “%Inh” value with CSNK1G2, in the assay on CSNK1G3, in the assay with CSNK2A1 (setting [1]), with CSNK2A2 (setting [1]), in the assay with CTK and with DAPK1 was 0% each time. The “%Inh” value in the assay with DAPK2 is on record as 18%; in the assay on DAPK3, 0%; with DCAMKL1, 0%; in the assay on DCAMKL2, 0%; in the assay on DCAMKL3, 0%; with DDR1, 0%. Also, the figures for the “%Inh” value with DDR2 and in the assay with DLK were 15% and 0%, respectively.
